# The supplement of paper PMC6555819
# Columns and labels:
# Assay in all cases: PBM binding z-score (relative to random genomic background probes); higher = stronger binding; sequences stand for … in GC…GCGATTGACAGCGTAGAATGAAGG
# [1] = tested on: FXR:RXRa (NR concentration 270 nM, RXRa partner concentration 90 nM)
# How it was run: (§1)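 Ligand-free nuclear receptor dimers were bound for 1 h to custom Agilent 4×180K protein-binding microarrays. Detection used antibodies against each partner (one per run). Binding z-scores rest on regression-normalized fluorescence, with random background probes as the reference.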
# [2] = tested on: LXRa:RXRa (NR concentration 270 nM, RXRa partner concentration 90 nM)
# How it was run: as §1
# [3] = tested on: LXRa homodimer (NR concentration 270 nM)
# How it was run: as §1
# [4] = tested on: LXRb:RXRa (NR concentration 270 nM, RXRa partner concentration 90 nM)
# How it was run: as §1
# [5] = tested on: LXRb homodimer (NR concentration 270 nM)
# How it was run: as §1
# [6] = tested on: PPARa:RXRa (NR concentration 270 nM, RXRa partner concentration 90 nM)
# How it was run: as §1
# [7] = tested on: PPARg:RXRa (NR concentration 180 nM, RXRa partner concentration 90 nM)
# How it was run: as §1
# [8] = tested on: PPARg:RXRa 270nM:90nM, anti-RXR (NR concentration 270 nM, RXRa partner concentration 90 nM)
# How it was run: as §1
# [9] = tested on: PPARg:RXRa 30nM:10nM, anti-RXR (NR concentration 30 nM, RXRa partner concentration 10 nM)
# How it was run: as §1
# [10] = tested on: PPARg:RXRa 90nM:30nM, anti-RXR (NR concentration 90 nM, RXRa partner concentration 30 nM)
# How it was run: as §1
# [11] = tested on: PPARg:RXRa DBDmut IVT, anti-RXR (DBD mutation: RXRa K156A/R161A, NR concentration 270 nM, RXRa partner concentration 90 nM)
# How it was run: as §1
# [12] = tested on: PPARg:RXRa IVT, anti-PPARg (NR concentration 270 nM, RXRa partner concentration 90 nM)
# How it was run: as §1
# [13] = tested on: PPARg DBDmut:RXRa IVT, anti-PPARg (DBD mutation: PPARg1 K132A/R137A, NR concentration 270 nM, RXRa partner concentration 90 nM)
# How it was run: as §1
# [14] = tested on: PPARg DBDmut IVT, anti-PPARg (DBD mutation: PPARg1 K132A/R137A, NR concentration 270 nM)
# How it was run: as §1
# [15] = tested on: PPARg homodimer (NR concentration 180 nM)
# How it was run: as §1
# [16] = tested on: PXR:RXRa (NR concentration 270 nM, RXRa partner concentration 90 nM)
# How it was run: as §1
# [17] = tested on: PXR homodimer (NR concentration 270 nM)
# How it was run: as §1
# [18] = tested on: RARa:RXR (NR concentration 270 nM, RXRa partner concentration 90 nM)
# How it was run: as §1
# [19] = tested on: RARa homodimer (NR concentration 270 nM)
# How it was run: as §1
# [20] = tested on: RARb:RXRa (NR concentration 270 nM, RXRa partner concentration 90 nM)
# How it was run: as §1
Sequence,PBM binding z-score [1],PBM binding z-score [2],PBM binding z-score [3],PBM binding z-score [4],PBM binding z-score [5],PBM binding z-score [6],PBM binding z-score [7],PBM binding z-score [8],PBM binding z-score [9],PBM binding z-score [10],PBM binding z-score [11],PBM binding z-score [12],PBM binding z-score [13],PBM binding z-score [14],PBM binding z-score [15],PBM binding z-score [16],PBM binding z-score [17],PBM binding z-score [18],PBM binding z-score [19],PBM binding z-score [20]
TCAGACAGGTGAAGATAACTCAGGTACGCAGTCG,0.856,0.897,0.162,1.04,-0.112,1.39,1.09,2.31,3.92,2.92,2.79,0.984,0.555,0.567,0.861,0.46,0.241,0.891,0.4,1.1
AGCACGAGGGCACGCTGAGTTGATAGCAGAGTAG,0.941,0.602,-0.669,0.23,-1.28,1.61,1.22,0.752,-0.187,0.162,2.09,2.17,0.0423,-0.669,0.0355,1.32,0.313,0.919,-0.335,2.59
GCTAGCAGGCCATTTGGGTCGCTCAATGACGGGC,-0.655,-0.842,-0.846,-1.04,-1.24,-0.407,-0.08,-0.417,-0.944,-0.61,0.479,0.26,-1.18,-1.25,-1.01,-0.81,-0.85,-0.542,-1.69,-0.0207
CAAACTAGGGCACGAAAGGTCAAAGTCGAATGAC,5.64,6.93,6.08,5.54,1.5,6.49,8.39,7.22,5.17,7.03,7.59,8.38,2.22,0.682,2.46,5.93,1.28,6.53,1.46,4.98
ATCTCTAGGTAAAGTTCAGTCAAAGATCGATAGA,1.73,3.21,2.37,1.64,0.899,2.44,3.53,4.45,2.64,4.1,1.91,2.68,1.08,1.44,1.63,2.32,1.93,1.48,1.68,2.55
TCTTTTAGATCAATAGAGGTTAAGAAAGTGCGCT,1.13,4.04,0.769,2.06,0.963,2.16,0.209,2.08,3.57,2.92,1.67,1.53,1.94,1.81,0.69,3.35,0.207,2.08,-0.186,1.23
GCTCACGGGTCAAAGGTTATAGCATGAATAGAAT,7.17,5.69,0.496,5.67,0.379,6.85,9.36,8.27,6.88,8.29,2.57,4.03,0.462,0.56,2.09,6.14,0.22,8.47,0.284,4.46
